For assay [1], the target named is Dual specificity protein kinase CLK3 (Homo sapiens) (UniProt P49761). As to conditions: at 1 µM.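 Further: each value is the mean inhibition of CLK3.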
The target in assay [2] is Dual specificity tyrosine-phosphorylation-regulated kinase 1A (Homo sapiens) (UniProt Q13627). Particulars: at 0.1 µM.
The target is the same in assay [3]. As to conditions: at 1 µM.
Assay [4] deals with Dual specificity tyrosine-phosphorylation-regulated kinase 1B (Homo sapiens) (UniProt Q9Y463). As to conditions: at 0.1 µM.
The target is the same in assay [5]. Particulars: at 1 µM.
Assay [6] concerns the target T1, Dual specificity tyrosine-phosphorylation-regulated kinase 2 (Homo sapiens) (UniProt Q92630).
T1 sequence (whole entry): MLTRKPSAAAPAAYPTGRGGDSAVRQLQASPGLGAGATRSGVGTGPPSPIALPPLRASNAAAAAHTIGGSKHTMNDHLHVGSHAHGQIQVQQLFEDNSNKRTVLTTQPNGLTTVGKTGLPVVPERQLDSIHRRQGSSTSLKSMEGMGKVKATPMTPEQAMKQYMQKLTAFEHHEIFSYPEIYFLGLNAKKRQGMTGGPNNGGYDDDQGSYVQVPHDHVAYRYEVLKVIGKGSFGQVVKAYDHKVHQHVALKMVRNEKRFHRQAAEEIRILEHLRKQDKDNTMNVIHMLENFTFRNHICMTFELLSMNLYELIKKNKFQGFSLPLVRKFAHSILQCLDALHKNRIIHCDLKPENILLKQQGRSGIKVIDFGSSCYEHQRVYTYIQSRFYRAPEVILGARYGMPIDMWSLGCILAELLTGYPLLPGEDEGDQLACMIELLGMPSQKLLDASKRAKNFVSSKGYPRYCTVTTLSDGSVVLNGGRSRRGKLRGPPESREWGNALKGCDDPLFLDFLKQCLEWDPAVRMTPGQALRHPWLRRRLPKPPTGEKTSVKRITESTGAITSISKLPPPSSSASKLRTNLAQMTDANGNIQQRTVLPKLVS
Particulars: at 0.1 µM.

Assay [7] deals with T1, Dual specificity tyrosine-phosphorylation-regulated kinase 2 (Homo sapiens). As to conditions: at 1 µM.
Assay [8] addresses Glycogen synthase kinase-3 alpha (Homo sapiens) (UniProt P49840). As to conditions: at 0.1 µM.
The target is the same in assay [9]. Particulars: at 1 µM.
Assay [10] deals with Glycogen synthase kinase-3 beta (Homo sapiens) (UniProt P49841). As to conditions: at 0.1 µM.
Assay [11] has the same target. As to conditions: at 1 µM.
Assay [12] deals with Homeodomain-interacting protein kinase 1 (Homo sapiens) (UniProt Q86Z02). As to conditions: at 0.1 µM.
For assay [13] the target is unchanged. Particulars: at 1 µM.
The target of assay [14] is T2, Homeodomain-interacting protein kinase 4 (Homo sapiens) (UniProt Q8NE63).
T2 sequence (whole entry): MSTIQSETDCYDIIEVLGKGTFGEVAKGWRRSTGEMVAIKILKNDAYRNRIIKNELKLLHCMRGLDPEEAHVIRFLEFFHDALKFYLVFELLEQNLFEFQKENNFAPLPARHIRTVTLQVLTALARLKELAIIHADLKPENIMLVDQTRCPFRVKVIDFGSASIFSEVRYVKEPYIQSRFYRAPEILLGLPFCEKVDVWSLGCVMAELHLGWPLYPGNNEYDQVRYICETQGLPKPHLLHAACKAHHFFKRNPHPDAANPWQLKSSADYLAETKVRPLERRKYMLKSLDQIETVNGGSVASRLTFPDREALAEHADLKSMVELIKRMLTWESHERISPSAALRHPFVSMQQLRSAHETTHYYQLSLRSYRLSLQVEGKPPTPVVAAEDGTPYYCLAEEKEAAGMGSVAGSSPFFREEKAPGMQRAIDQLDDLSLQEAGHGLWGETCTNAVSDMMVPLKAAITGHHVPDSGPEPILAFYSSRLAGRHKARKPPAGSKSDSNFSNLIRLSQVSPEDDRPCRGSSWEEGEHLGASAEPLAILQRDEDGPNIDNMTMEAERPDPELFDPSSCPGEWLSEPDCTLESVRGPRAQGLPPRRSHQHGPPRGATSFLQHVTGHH
As to conditions: at 0.1 µM.

For assay [15], the target named is T2, Homeodomain-interacting protein kinase 4 (Homo sapiens). Particulars: at 1 µM.
Assay [16] concerns the target Mitogen-activated protein kinase 9 (Homo sapiens) (UniProt P45984). Particulars: at 0.1 µM.
The target is the same in assay [17]. As to conditions: at 1 µM.
Assay [18] has as its target Mitogen-activated protein kinase 1 (Homo sapiens) (UniProt P28482). As to conditions: at 0.1 µM.
Assay [19] has the same target. Particulars: at 1 µM.
In assay [20] the target is Mitogen-activated protein kinase 3 (Homo sapiens) (UniProt P27361). Particulars: at 0.1 µM.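 Further: each value is a mean inhibition figure.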
Mitogen-activated protein kinase 3 (Homo sapiens), sequence (P27361 whole entry): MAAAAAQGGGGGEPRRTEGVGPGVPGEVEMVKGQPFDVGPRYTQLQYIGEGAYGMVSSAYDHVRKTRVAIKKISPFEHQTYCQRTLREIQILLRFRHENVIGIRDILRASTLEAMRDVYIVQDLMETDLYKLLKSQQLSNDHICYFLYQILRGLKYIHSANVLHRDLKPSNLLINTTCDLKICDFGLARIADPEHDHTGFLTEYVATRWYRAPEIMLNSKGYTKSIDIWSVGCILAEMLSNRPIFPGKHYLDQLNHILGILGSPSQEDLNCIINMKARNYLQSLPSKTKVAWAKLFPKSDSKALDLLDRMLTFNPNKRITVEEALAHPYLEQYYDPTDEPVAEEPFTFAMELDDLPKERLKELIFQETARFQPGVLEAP

Glycogen synthase kinase-3 beta (Homo sapiens), sequence (P49841 whole entry, looked up): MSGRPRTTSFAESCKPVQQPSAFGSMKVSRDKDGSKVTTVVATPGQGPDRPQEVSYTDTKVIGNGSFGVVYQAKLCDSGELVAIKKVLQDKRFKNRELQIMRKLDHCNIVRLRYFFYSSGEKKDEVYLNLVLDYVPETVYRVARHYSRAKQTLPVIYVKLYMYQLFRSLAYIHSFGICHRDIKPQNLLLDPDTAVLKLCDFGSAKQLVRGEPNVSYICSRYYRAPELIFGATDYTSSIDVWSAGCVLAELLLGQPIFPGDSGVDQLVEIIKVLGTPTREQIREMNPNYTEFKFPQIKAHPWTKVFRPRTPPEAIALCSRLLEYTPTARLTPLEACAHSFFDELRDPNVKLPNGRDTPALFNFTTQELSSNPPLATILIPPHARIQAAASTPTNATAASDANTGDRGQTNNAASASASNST
Dual specificity protein kinase CLK3 (Homo sapiens), sequence (P49761 whole entry, looked up): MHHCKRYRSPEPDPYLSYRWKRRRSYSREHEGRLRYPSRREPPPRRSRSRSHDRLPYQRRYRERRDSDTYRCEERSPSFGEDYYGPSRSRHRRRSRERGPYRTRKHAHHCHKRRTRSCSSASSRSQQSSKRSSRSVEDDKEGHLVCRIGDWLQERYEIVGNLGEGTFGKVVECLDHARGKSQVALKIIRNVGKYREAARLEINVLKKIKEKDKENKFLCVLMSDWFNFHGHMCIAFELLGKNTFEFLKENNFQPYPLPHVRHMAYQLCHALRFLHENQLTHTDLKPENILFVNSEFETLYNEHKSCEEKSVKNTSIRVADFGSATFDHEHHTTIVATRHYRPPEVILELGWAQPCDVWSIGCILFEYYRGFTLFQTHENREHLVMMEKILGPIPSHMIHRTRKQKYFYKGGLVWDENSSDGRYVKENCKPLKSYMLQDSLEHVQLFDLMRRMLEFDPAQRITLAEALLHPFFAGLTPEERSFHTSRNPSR
Dual specificity tyrosine-phosphorylation-regulated kinase 1B (Homo sapiens), sequence (Q9Y463 whole entry, looked up): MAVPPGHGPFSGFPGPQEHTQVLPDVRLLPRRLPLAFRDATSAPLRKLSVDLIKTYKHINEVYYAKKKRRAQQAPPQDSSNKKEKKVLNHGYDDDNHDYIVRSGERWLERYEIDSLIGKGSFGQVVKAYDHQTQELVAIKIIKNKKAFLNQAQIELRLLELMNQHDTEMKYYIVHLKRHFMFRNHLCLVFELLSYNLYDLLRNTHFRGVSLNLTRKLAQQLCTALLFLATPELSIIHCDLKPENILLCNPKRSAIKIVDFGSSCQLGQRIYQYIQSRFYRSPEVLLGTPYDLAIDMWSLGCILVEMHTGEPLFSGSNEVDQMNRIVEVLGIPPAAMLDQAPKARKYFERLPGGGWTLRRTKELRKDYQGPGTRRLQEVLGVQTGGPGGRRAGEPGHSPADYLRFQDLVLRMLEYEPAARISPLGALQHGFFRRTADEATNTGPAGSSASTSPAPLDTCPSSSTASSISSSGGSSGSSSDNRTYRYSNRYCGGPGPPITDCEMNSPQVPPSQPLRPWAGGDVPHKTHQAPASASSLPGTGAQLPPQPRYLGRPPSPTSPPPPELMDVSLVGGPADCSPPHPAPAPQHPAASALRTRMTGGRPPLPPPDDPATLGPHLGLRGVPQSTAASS
Homeodomain-interacting protein kinase 1 (Homo sapiens), sequence (Q86Z02 whole entry, looked up): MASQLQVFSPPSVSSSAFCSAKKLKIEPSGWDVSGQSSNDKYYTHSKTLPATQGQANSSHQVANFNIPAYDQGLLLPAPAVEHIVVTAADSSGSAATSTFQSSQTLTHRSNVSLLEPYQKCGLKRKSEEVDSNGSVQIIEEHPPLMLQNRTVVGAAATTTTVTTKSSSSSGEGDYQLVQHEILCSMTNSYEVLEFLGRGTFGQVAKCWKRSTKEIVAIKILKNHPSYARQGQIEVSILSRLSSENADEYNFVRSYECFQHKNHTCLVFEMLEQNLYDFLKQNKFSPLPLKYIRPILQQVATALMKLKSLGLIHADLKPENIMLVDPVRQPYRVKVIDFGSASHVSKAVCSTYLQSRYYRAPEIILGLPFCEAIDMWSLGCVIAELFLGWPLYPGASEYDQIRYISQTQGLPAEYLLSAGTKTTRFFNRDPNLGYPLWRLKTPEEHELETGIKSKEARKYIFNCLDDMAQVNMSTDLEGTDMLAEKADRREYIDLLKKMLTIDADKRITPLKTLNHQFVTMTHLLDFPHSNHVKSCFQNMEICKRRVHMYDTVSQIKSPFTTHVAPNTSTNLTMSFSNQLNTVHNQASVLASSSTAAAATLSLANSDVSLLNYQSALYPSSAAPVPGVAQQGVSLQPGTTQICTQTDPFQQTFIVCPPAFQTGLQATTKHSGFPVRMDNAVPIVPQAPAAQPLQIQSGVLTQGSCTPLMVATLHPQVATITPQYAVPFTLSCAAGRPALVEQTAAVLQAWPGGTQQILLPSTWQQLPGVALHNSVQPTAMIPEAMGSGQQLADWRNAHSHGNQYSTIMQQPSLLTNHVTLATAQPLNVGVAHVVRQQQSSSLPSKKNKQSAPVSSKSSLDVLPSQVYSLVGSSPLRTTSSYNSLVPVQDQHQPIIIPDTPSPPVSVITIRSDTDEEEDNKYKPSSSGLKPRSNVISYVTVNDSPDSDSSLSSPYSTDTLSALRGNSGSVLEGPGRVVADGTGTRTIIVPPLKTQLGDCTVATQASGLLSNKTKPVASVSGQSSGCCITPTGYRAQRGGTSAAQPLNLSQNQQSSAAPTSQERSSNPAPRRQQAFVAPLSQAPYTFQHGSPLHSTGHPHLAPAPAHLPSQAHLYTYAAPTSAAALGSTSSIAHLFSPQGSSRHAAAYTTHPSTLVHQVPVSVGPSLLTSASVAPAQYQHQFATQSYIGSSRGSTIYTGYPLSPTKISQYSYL
Mitogen-activated protein kinase 9 (Homo sapiens), sequence (P45984 whole entry, looked up): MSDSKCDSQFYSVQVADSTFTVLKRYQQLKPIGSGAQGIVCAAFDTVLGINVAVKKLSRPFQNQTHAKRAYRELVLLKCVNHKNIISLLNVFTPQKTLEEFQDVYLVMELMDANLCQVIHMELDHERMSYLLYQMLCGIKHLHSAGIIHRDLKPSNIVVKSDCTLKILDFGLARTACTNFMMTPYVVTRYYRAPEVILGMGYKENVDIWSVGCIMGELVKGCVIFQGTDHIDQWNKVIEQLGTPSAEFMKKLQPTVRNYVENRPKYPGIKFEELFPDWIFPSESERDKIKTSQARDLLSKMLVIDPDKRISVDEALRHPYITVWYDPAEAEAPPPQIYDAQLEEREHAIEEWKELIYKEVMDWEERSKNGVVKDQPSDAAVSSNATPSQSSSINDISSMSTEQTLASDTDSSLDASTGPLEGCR
Glycogen synthase kinase-3 alpha (Homo sapiens), sequence (P49840 2-483 limits assumed): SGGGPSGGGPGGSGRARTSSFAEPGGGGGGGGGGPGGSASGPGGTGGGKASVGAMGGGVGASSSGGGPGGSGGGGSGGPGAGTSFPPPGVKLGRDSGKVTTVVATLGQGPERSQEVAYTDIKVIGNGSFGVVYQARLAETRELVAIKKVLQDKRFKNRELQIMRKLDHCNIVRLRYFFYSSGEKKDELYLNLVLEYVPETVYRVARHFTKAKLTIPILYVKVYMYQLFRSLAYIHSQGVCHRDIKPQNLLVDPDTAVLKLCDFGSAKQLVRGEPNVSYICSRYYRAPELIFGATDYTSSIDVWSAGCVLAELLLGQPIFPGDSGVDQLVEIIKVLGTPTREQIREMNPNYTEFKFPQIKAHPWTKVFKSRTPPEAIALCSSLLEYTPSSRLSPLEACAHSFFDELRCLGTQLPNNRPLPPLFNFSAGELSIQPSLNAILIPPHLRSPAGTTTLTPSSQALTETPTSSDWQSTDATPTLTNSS
Mitogen-activated protein kinase 1 (Homo sapiens), sequence (P28482 whole entry): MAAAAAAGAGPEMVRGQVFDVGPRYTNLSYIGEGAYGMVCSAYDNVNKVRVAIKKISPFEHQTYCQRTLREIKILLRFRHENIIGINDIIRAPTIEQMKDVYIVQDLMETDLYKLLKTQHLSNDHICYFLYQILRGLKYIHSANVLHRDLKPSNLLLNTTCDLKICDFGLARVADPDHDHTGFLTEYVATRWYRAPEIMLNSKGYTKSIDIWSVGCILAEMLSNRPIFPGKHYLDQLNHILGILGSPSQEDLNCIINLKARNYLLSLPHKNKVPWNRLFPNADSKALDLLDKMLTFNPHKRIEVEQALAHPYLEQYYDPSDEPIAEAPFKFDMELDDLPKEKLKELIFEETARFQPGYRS

For the molecule `CCn1c(-c2nonc2N)nc2cncc(C(=O)NCCNC)c21`, the inhibition in assay [1] was found to be 9.74%; in assay [2], 20.8%; in [3], 72.4%; in assay [4], 9.71%; in [5], 54.7%; in assay [6] it was 7.99%. Moreover, the inhibition amounted to 37.2% in assay [7]; 10.2% in [8]; 49.7% in assay [9]; 6.83% in [10]; 42.3% in [11]; 0.25% in assay [12]. Also, the inhibition in [13] was 10.2%; in assay [14], -0.44%; in assay [15], 3.11%; in [16], 4.59%; in [17] it was 4.73%; in assay [18], 6.91%. For the same molecule, the inhibition was determined as 6.64% in assay [19] and 6.22% in [20].
In the case of `COc1cc(N2CCN(C(C)C)CC2)ccc1Nc1nc(Nc2cccc(F)c2C(=O)O)c2cc[nH]c2n1`, the inhibition in assay [1] turned out to be 7.82%; in [2], 5.55%; in [3] it was 23%; in [4], 5.54%; in [5], 32.6%; in assay [6], 2.88%. The inhibition in assay [7] was 4.2%; in assay [8], 5%; in assay [9] it was 6.33%; in [10], 3.95%; in assay [11] it was 6.19%; in assay [12], 4.97%. For the same molecule, the inhibition in [13] was 23.6%; in assay [14], 5.89%; in [15], 22.7%; in assay [16], 26.4%; in assay [17], 72.5%; in assay [18] it was 5.18%. The inhibition in [19] came to 6.34%; in assay [20], 5.83%.
For the molecule `COc1cccc(-n2ncc3c(N/N=C/c4ccc(C(=O)NCCN(C)C)cc4)ncnc32)c1`, the inhibition in [1] worked out at 31.7%; in assay [2] it was 38.1%; in assay [3], 71.6%; in [4], 17.8%; in [5] it was 57.1%; in assay [6] it was 20.9%. For the same molecule, the inhibition turned out to be 66.3% in [7]; 71.9% in assay [8]; 82.7% in assay [9]; 66.3% in [10]; 79.4% in [11]; 47% in [12]. In addition, the inhibition is 78.8% in assay [13]; 49.5% in assay [14]; 75.8% in [15]; 2.47% in assay [16]; 3.96% in assay [17]; 1.34% in assay [18]. Moreover, the inhibition was found to be 4.38% in assay [19] and 3.11% in [20].
With `O=C(Nc1n[nH]c2nnc(-c3cccnc3)cc12)C1CC1`, the inhibition in [1] worked out at 1.3%; in assay [2], 73.8%; in assay [3] it was 93.2%; in assay [4], 69.1%; in assay [5], 81%; in [6] it was 20.6%. In addition, the inhibition in assay [7] came to 75%; in assay [8], 80.5%; in assay [9], 82.4%; in assay [10], 80%; in [11] it was 81.5%; in assay [12] it was 33.6%. The inhibition in assay [13] stood at 74%; in assay [14], 0.58%; in assay [15] it was 8.84%; in assay [16], 0.33%; in assay [17] it was 1.3%; in [18], 0.58%. Further, the inhibition in assay [19] stood at 2.75%; in assay [20] it was 0.53%.
On to `CS(=O)(=O)Nc1ccc(-c2cc(-c3ccccc3)cc(C(N)=O)c2N)cc1`, for which the inhibition was -0.57% in assay [1]; 0.57% in assay [2]; 4.13% in assay [3]; 0.32% in assay [4]; 1.12% in assay [5]; 0.61% in assay [6]. The inhibition in [7] was 2.18%; in [8], 1.48%; in [9] it was 3.56%; in [10], 0.94%; in assay [11] it was 3.26%; in assay [12] it was -3.53%. For the same molecule, the inhibition was 2.26% in [13]; 0.57% in [14]; 2.28% in assay [15]; 0.94% in [16]; 1.19% in assay [17]; 4.56% in [18]. In addition, the inhibition in assay [19] was 2.91%; in [20], 2.82%.
As for `c1ccc(-c2n[nH]cc2-c2ccnc(-c3ccc(OCCn4ccnc4)cc3)c2)nc1`, the inhibition in assay [1] is 0.82%; in [2], 3.79%; in [3], 5.07%; in assay [4] it was 0.31%; in assay [5], 0.62%; in assay [6], -0.06%. Further, the inhibition is 0.1% in assay [7]; 1.15% in assay [8]; 3.28% in assay [9]; 1.16% in assay [10]; 4.83% in [11]; -0.98% in [12]. Besides, the inhibition is -1.32% in assay [13]; -0.24% in [14]; 2.03% in assay [15]; 2.7% in [16]; 8.69% in assay [17]; 1.6% in assay [18]. For the same molecule, the results for the inhibition in assay [19] and in assay [20] were 1.52% and 0.3%, respectively.

For orientation: inhibition means the relative decrease from the control value, in per cent.

For the origin of these results see ChEMBL document CHEMBL1961873, “Compounds: GSK PKIS; Assays: Nanosyn kinase panel” (2012).
